Experimental data from PubChem BioAssay AID2797 (The Scripps Research Institute Molecular Screening Center, 2010).
Hit rate of the full screen: of about 320,000 compounds, about 820 (0.26%) were called active.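 How the source made its calls: active means activation above the mean activation of all tested compounds plus 3 SD, per screening run (cut at about 20% in these data); inactive means the rest.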 The full list was thinned out, with actives kept by preference.

Each molecule was assayed against Vasopressin V1a receptor (Homo sapiens) (UniProt P37288) (assay: V1R activation via calcium rise – fluorescence, CHO-V1R cells, counter-screen for OXTR agonist project, primary screen (AID 2797;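 further: signal is peak over basal fluorescence ratio across a 100 second FLIPR read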)). Conditions: Fluo-8 calcium fluorescence, agonist mode, at 3 µM, active compounds read high, 0% DMSO, 100% 3 nM vasopressin.
Vasopressin V1a receptor (Homo sapiens), sequence (P37288 whole entry, looked up): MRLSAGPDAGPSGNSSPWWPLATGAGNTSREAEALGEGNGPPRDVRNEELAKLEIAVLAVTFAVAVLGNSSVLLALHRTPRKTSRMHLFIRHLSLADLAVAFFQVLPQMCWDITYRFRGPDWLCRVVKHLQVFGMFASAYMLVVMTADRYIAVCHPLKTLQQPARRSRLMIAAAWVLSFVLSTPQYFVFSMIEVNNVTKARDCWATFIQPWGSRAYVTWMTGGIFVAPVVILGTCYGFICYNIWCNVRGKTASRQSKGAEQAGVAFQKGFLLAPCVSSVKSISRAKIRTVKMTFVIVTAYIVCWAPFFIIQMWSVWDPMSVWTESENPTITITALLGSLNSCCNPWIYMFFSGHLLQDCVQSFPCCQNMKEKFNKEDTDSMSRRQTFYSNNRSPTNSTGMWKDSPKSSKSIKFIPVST
For S=C(NCC1COc2ccccc2O1)Nc1ccc(Br)cc1 (stereo not given), the activation was 5.7% (inactive). In the case of O=C(c1ccc(Br)o1)N(c1ccccn1)C1CCCCC1, the activation is reported as -0.71% (inactive). In the case of COc1ccc(/C(N)=N/OC(=O)CCCc2ccccc2)cc1, the activation is reported as -0.46% (inactive). With O=C(O)C1CCCN1C1=NS(=O)(=O)c2ccccc21 (stereo not given) the activation was -0.02% (inactive). Cn1nccc1NC(=O)CC(CC(=O)O)c1ccccc1 (stereo not given) was tested, and the activation was -0.62% (inactive). In the case of COc1ccc(CCNc2cc(C)nc3c(-c4ccc(Cl)cc4)c(C)nn23)cc1OC, the activation is reported as -0.66% (inactive). For CCOC(=O)CC1C(=O)NCCN1c1nc2c(C)cccn2c(=O)c1/C=C1\SC(=S)N(C(C)CC)C1=O (stereo not given), the activation was 34% (active). COc1cc(NC(=O)COC(=O)c2cc(S(=O)(=O)N3CCOCC3)ccc2F)cc(OC)c1 was tested, and the activation was 1.44% (inactive). With Cc1ccc(C(=O)NNC(=O)C(C)Oc2ccc3ccccc3c2)o1 (stereo not given) the activation was 0.2% (inactive). For COc1ccccc1C1=CC(=O)CCC1, the activation was -0.32% (inactive). CCOC(=O)C1=C(CC)Nc2ccccc2N=C1NC(=O)c1cccc(S(=O)(=O)N2CCCC2)c1 was tested, and the activation was -0.11% (inactive). In the case of COc1ccc(OCCNC(=O)c2cc(C3CC3)nc3c2cnn3C(C)C)cc1, the activation is reported as -0.36% (inactive). For Cc1cc(C)nc(SC(C)C(=O)N/N=C/c2cccs2)n1 (stereo not given), the activation was 0.12% (inactive). Cc1cc(C)c(/C=C2\C(=O)Nc3ccccc32)[nH]1 was tested, and the activation was 23.6% (active). O=C(C[n+]1ccc2c(c1)nnn2-c1ccccc1)c1ccc(Cl)cc1 was tested, and the activation was -1.54% (inactive). CCO[C@H]1OC(C(=O)N2CCCCCCC2)=C[C@@H](c2ccc(C(F)(F)F)cc2)[C@@H]1CCCO was tested, and the activation was -0.98% (inactive). Cc1ccc(C)c(CN2CCC(CNC(=O)Nc3ccc(C)c(F)c3)CC2)c1 was tested, and the activation was 4.31% (inactive). In the case of O=C(CN1CCN(c2cccc(Cl)c2)CC1)Nc1ccc(S(=O)(=O)N2CCOCC2)cc1, the activation is reported as 26.1% (active). Cc1cc2nc3c(=O)n(Cc4ccccc4)c(=O)[nH]c3nc2cc1N was tested, and the activation was 73.4% (active). With O=C(CC1SC(=Nc2ccccc2F)N(CCN2CCOCC2)C1=O)Nc1ccc(F)cc1F (stereo not given) the activation was -0.11% (inactive). In the case of Cc1c(Br)cc(C(=O)N2CCCCCC2)c(C)c1C, the activation is reported as -1.61% (inactive). In the case of O=C(COc1ccc(Cl)cc1)NC(=S)Nc1ccccc1N1CCOCC1, the activation is reported as 3.48% (inactive). In the case of O=C(CCc1[nH]c2ccccc2c1Sc1ccccc1)N(CCO)CCO, the activation is reported as 0.05% (inactive). In the case of CCOc1ccc(C2NC(=S)NC3=C2CCc2ccccc23)cc1 (stereo not given), the activation is reported as 0.4% (inactive). With CCCCN(C(=O)c1nn(C)c(=O)c2ccccc12)c1c(N)n(CCC)c(=O)[nH]c1=O the activation was 0.08% (inactive). In the case of N#CCN(C(=O)COC(=O)C1CC2CCCC(C1)C2=O)c1ccccc1 (stereo not given), the activation is reported as -0.11% (inactive). With CC1CCN(CCC(=O)Nc2ccccc2)CC1 the activation was 0.38% (inactive). With CCOC(=O)C1(C)NC(c2ccco2)C2C(=O)N(c3ccccc3)C(=O)C21 (stereo not given) the activation was 3.3% (inactive). For CCOC(=O)N/N=C1\CC(C)S(=O)(=O)c2ccc(Cl)cc21 (stereo not given), the activation was -1.51% (inactive). With O=C(CSc1ncnc2sccc12)N1CCN(C(=O)c2cccs2)CC1 the activation was 1.53% (inactive). For CCCCC(=O)NNC(=S)NC(=O)C(c1ccccc1)c1ccccc1, the activation was 73.7% (active). For Cc1cc(C)nc(NS(=O)(=O)c2ccc(N3C(=O)C4CCCCC4C3=O)cc2)n1 (stereo not given), the activation was 1.65% (inactive). In the case of Cc1nc(C(=O)Nc2ccc(Cl)cc2)sc1C1(C)CC(c2ccccc2)=NO1 (stereo not given), the activation is reported as 1.86% (inactive). Cc1ccccc1NC(=O)NCC1CCN(Cc2cccc(Cl)c2)CC1 was tested, and the activation was 3.18% (inactive). Cn1c2ccccc2c(=O)c2c(=O)n(Cc3ccco3)c(COc3ccccc3)nc21 was tested, and the activation was 2.23% (inactive). CC(=O)Nc1ccccc1Sc1ccc2c3c(cccc13)C(=O)N(c1ccc(C)cc1)C2=O was tested, and the activation was 0.04% (inactive). With N#CC1(NC(=O)COC(=O)CCN=C2NS(=O)(=O)c3ccccc32)CCCCC1 the activation was 0.74% (inactive). O=C1CCCN2N=C(SCC(=O)Nc3ccc(Br)cc3)SC2=N1 was tested, and the activation was 8.83% (inactive). In the case of CCc1noc(C)c1C(=O)NNC(=O)c1ccc(F)cc1, the activation is reported as 0.87% (inactive). In the case of Cc1ccccc1NC(=S)NC(=O)Cc1ccc(Cl)cc1, the activation is reported as 26.2% (active). With COc1ccc(C(=O)Nc2cc(C)ccc2NC(=O)COc2ccccc2)cc1 the activation was 0.75% (inactive). With O=C(NCC(=O)N1CCC2(CC1)NCCc1[nH]cnc12)c1ccc(Br)cc1 the activation was -0.07% (inactive). For CC1CCN(CC(O)COc2ccc(C(=O)c3ccccc3)cc2)CC1 (stereo not given), the activation was 1.88% (inactive). CN(c1ccccc1)c1ccc(/C=c2\s/c(=C(/C#N)C(=O)C(C)(C)C)n(Cc3ccco3)c2=O)cc1 was tested, and the activation was 28% (active). With CC/C(=N\NC(=O)c1ccccc1Cl)c1ccc(Br)s1 the activation was 0.56% (inactive). Cc1ccccc1N/C(SCc1ccc(Cl)cc1)=C(/C#N)C(N)=O was tested, and the activation was -0.5% (inactive). In the case of COc1ccc2c(c1)C(=O)Nc1cc(Cl)ccc1N2, the activation is reported as 3.78% (inactive). CCOC(=O)Cc1c(C)nc2c(C#N)c(C)nn2c1C was tested, and the activation was -0.1% (inactive). With CC(C)c1cc(NCc2ccccn2)n2c(nc3ccccc32)c1C#N the activation was -0.18% (inactive). For COc1ccc([C@H]2CC(=O)C=C(c3ccc(OC(F)(F)F)cc3)C2)cc1OC, the activation was 1.96% (inactive). In the case of CCN1CCN(c2sc(S(C)(=O)=O)nc2S(=O)(=O)c2ccc(Cl)cc2)CC1, the activation is reported as 0.09% (inactive). With COc1ccc(C(=O)NC(=S)NNC(=O)CCc2ccccc2)cc1 the activation was 37.5% (active). O=C(OCCN=C1NS(=O)(=O)c2ccccc21)c1cccc([N+](=O)[O-])c1 was tested, and the activation was 3.94% (inactive). With O=C(Nc1ccc2c(c1)OCCO2)c1cnccn1 the activation was -0.23% (inactive). Cc1cc2c(=O)n(CC(=O)NCC(=O)Nc3ccc(C(C)C)cc3)cnc2s1 was tested, and the activation was 0.52% (inactive). In the case of Oc1ccc2ccc3cccc[n+]3c2c1, the activation is reported as 49.5% (active). For CCN(CC)c1ccc(/C=N/NC(=O)c2cnccn2)c(O)c1, the activation was 20.8% (active). With Cc1cc(NC(=O)CCN2CCN(Cc3ccccc3)CC2)ccc1Br the activation was 26.5% (active). In the case of Cc1ccc(NC(=S)NC(=O)c2ccc(-c3ccccc3)cc2)cc1, the activation is reported as 0.62% (inactive). With CC(=O)Nc1cccc(NC(=O)CSc2nccn2Cc2ccc(F)cc2)c1 the activation was 3.25% (inactive).
